Measured values published in PubChem BioAssay (NCI).
About 83,000 compounds went through this panel and 20% of them were active in at least one assay; those are over-represented in the sample as a whole.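 Each cell line was grown in a 96-well plate and treated with one concentration of compound for 48 hours. Values below 10 were considered active.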 Unmarked numbers belong to inactive results. Activity calls are given as the source filed them.

What was measured:
Assay in all cases: NCI-60 one-dose screen, 48 h (100 = growth as untreated, 0 = no growth, -100 = all killed)
Details in all cases: 10 µM
[1] = tested on: BT-549 breast
[2] = tested on: MDA-MB-435 melanoma
[3] = tested on: SW-620 colon
[4] = tested on: MCF7 breast
[5] = tested on: HCC-2998 colon
[6] = tested on: KM12 colon
[7] = tested on: HCT-116 colon

COc1cc(CNCCCCCCN2C(=O)c3cccc4cccc(c34)C2=O)ccc1O
growth [1]: 83.2% | growth [2]: 58.1% | growth [3]: 57.9% | growth [4]: 11.4% | growth [5]: -21.3% (active) | growth [6]: 72.3%

Cc1ccc(S(=O)(=O)Oc2ccc3c4c(c(=O)oc3c2)CCCCC4)cc1
growth [1]: 47.3% | growth [2]: 57% | growth [3]: 30.2% | growth [4]: 50.5% | growth [5]: 51.4% | growth [6]: 35.3%

COc1cccc(-c2cc(-c3cccc(NS(C)(=O)=O)c3)nc(N)c2C#N)c1O
growth [1]: 58.1% | growth [2]: -20.8% (active) | growth [3]: 37.4% | growth [4]: 19.1% | growth [5]: -25.3% (active) | growth [6]: 23.1%

c1ccc(CO[C@H]2CO[C@H]3[C@@H]2OC[C@H]3OCc2ccccc2)cc1
growth [1]: 104% | growth [2]: 115% | growth [3]: 107% | growth [4]: 101% | growth [5]: 98% | growth [6]: 103%

Nc1nc(N)c2c(ccc3nccc32)[nH]1
growth [1]: 21% | growth [2]: 34.8% | growth [3]: 29.4% | growth [4]: 54% | growth [5]: 54.4% | growth [6]: 62.4%

Clc1ccccc1N=Cc1ccc2c(c1)OCO2
growth [1]: 78.2% | growth [2]: 99.8% | growth [3]: 114% | growth [4]: 90.5% | growth [5]: 103% | growth [6]: 98.8%

c1ccc([C@H]2CN3CCSC3=N2)cc1
growth [1]: 102% | growth [2]: 101% | growth [3]: 98.6% | growth [4]: 94.4% | growth [5]: 119% | growth [6]: 109%

CC(C)(C#N)Nc1ccccc1
growth [1]: 108% | growth [2]: 96.1% | growth [3]: 112% | growth [4]: 93.4% | growth [5]: 119% | growth [6]: 115%

COc1ccc(/C(=C2\O[C@@H]([C@H]3COC(C)(C)O3)[C@H]3OC(C)(C)O[C@@H]23)c2cc(OC)c(OC)c(OC)c2)cc1O
growth [1]: 57.7% | growth [2]: -44.7% (active) | growth [3]: 15.4% | growth [7]: 54% | growth [5]: 102% | growth [6]: 26.7%

O=C(O)CCCCSc1ncnc2nc[nH]c12
growth [1]: 106% | growth [2]: 99.3% | growth [3]: 109% | growth [4]: 99.2% | growth [5]: 108% | growth [6]: 102%

COc1ccc2c(c1)N(CCO)C1=C(C(=O)OC1)C2c1ccc(OC)c(OC)c1 (stereo unspecified)
growth [1]: 64.2% | growth [2]: -25.9% (active) | growth [3]: 17.5% | growth [4]: 27.3% | growth [6]: 18.7%

CC(=O)N(C)c1ccc(Nc2ccc(Nc3ccc(N(C)C(C)=O)cc3)c3c2C(=O)c2ccccc2C3=O)cc1
growth [1]: 84.4% | growth [2]: 101% | growth [3]: 84.1% | growth [4]: 52% | growth [5]: 89.6% | growth [6]: 71.1%

O=S(=O)(Nc1ccccn1)c1ccc(N=Nc2ccc(O)c3ncccc23)cc1
growth [1]: 1.2% (active) | growth [2]: 10.1% | growth [3]: 11.7% | growth [4]: 5.03% (active) | growth [5]: 35.7% | growth [6]: 14.1%

Clc1ccc(Nc2ccnc(NCCCNc3ccnc4cc(Cl)ccc34)n2)cc1
growth [1]: 0.946% (active) | growth [2]: -87.3% (active) | growth [3]: -60.9% (active) | growth [4]: -89.8% (active) | growth [5]: -88.9% (active) | growth [6]: -16.2% (active)

O=C(CC(c1ccccc1)N1CCOCC1)c1ccccc1 (stereo unspecified)
growth [1]: 89.8% | growth [2]: 89.7% | growth [4]: 32.2% | growth [7]: 34.5% | growth [6]: 23%

COc1ccc(OC)c(/C=C/c2nnc(Nc3ccc(Cl)cc3)o2)c1
growth [1]: 97.4% | growth [2]: 69.8% | growth [3]: 66.7% | growth [4]: 74.5% | growth [5]: 55.4% | growth [6]: 86.5%

O=C(Nc1cccc(-n2cc(-c3ccncc3)c(-c3ccc(O)c(Cl)c3)n2)c1)Nc1ccc(Cl)c(Cl)c1
growth [1]: 1.9% (active) | growth [2]: -16.7% (active) | growth [3]: 6.85% (active) | growth [4]: -0.812% (active) | growth [5]: 20.5% | growth [6]: 0.41% (active)

CCCCC(CCCCCC(CCCC)NCc1ccc2c(c1)OCO2)NCc1ccc2c(c1)OCO2 (stereo unspecified)
growth [1]: -65.7% (active) | growth [2]: -82.4% (active) | growth [3]: -100% (active) | growth [4]: -100% (active) | growth [5]: -100% (active) | growth [6]: -100% (active)
